Reference: the supplement of paper PMC6555819

Assays:
Test in all cases: PBM binding z-score (relative to random genomic background probes); higher = stronger binding; sequences stand for … in GC…GCGATTGACAGCGTAGAATGAAGG
[1] = tested on: FXR:RXRa (NR concentration 270 nM, RXRa partner concentration 90 nM)
In short: (§1)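 Custom Agilent 4×180K protein-binding microarrays carried double-stranded probes. Their 34-nt variable regions held direct-repeat seeds, single-nucleotide variants, half-site ablations and random human genomic background sequences. Arrays were incubated 1 h with ligand-free nuclear receptor dimers in PBS pH 7.4, 2% milk, 0.02% Triton X-100, 1 mM DTT, 0.2 mg/mL BSA and 0.4 mg/ml salmon testes DNA. Antibodies against each partner (one per run) detected binding, and scanned fluorescence was regression-normalized. Binding z-scores use random background probes as reference.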

[2] = tested on: LXRa:RXRa (NR concentration 270 nM, RXRa partner concentration 90 nM)
In short: as §1

[3] = tested on: LXRa homodimer (NR concentration 270 nM)
In short: as §1

[4] = tested on: LXRb:RXRa (NR concentration 270 nM, RXRa partner concentration 90 nM)
In short: as §1

[5] = tested on: LXRb homodimer (NR concentration 270 nM)
In short: as §1

[6] = tested on: PPARa:RXRa (NR concentration 270 nM, RXRa partner concentration 90 nM)
In short: as §1

[7] = tested on: PPARg:RXRa (NR concentration 180 nM, RXRa partner concentration 90 nM)
In short: as §1

[8] = tested on: PPARg:RXRa 270nM:90nM, anti-RXR (NR concentration 270 nM, RXRa partner concentration 90 nM)
In short: as §1

[9] = tested on: PPARg:RXRa 30nM:10nM, anti-RXR (NR concentration 30 nM, RXRa partner concentration 10 nM)
In short: as §1

[10] = tested on: PPARg:RXRa 90nM:30nM, anti-RXR (NR concentration 90 nM, RXRa partner concentration 30 nM)
In short: as §1

[11] = tested on: PPARg:RXRa DBDmut IVT, anti-RXR (DBD mutation: RXRa K156A/R161A, NR concentration 270 nM, RXRa partner concentration 90 nM)
In short: as §1

[12] = tested on: PPARg:RXRa IVT, anti-PPARg (NR concentration 270 nM, RXRa partner concentration 90 nM)
In short: as §1

[13] = tested on: PPARg DBDmut:RXRa IVT, anti-PPARg (DBD mutation: PPARg1 K132A/R137A, NR concentration 270 nM, RXRa partner concentration 90 nM)
In short: as §1

[14] = tested on: PPARg DBDmut IVT, anti-PPARg (DBD mutation: PPARg1 K132A/R137A, NR concentration 270 nM)
In short: as §1

[15] = tested on: PPARg homodimer (NR concentration 180 nM)
In short: as §1

[16] = tested on: PXR:RXRa (NR concentration 270 nM, RXRa partner concentration 90 nM)
In short: as §1

[17] = tested on: PXR homodimer (NR concentration 270 nM)
In short: as §1

[18] = tested on: RARa:RXR (NR concentration 270 nM, RXRa partner concentration 90 nM)
In short: as §1

[19] = tested on: RARa homodimer (NR concentration 270 nM)
In short: as §1

[20] = tested on: RARb:RXRa (NR concentration 270 nM, RXRa partner concentration 90 nM)
In short: as §1

Sequence	PBM binding z-score [1]	PBM binding z-score [2]	PBM binding z-score [3]	PBM binding z-score [4]	PBM binding z-score [5]	PBM binding z-score [6]	PBM binding z-score [7]	PBM binding z-score [8]	PBM binding z-score [9]	PBM binding z-score [10]	PBM binding z-score [11]	PBM binding z-score [12]	PBM binding z-score [13]	PBM binding z-score [14]	PBM binding z-score [15]	PBM binding z-score [16]	PBM binding z-score [17]	PBM binding z-score [18]	PBM binding z-score [19]	PBM binding z-score [20]
GCATATAGGTAATGCAAGGTGAAAGTCCGATTGT	0.366	1.83	-0.0493	0.568	-0.489	1.74	1.05	1.15	0.286	0.74	4.12	3.49	0.246	0.658	0.642	0.573	0.208	1.73	0.262	0.407
CGTCAAAGTTGAAGGTAACGTAACAGAAAGCAGC	-0.11	-0.00279	-0.157	0.207	-0.458	1.02	0.813	1.01	0.188	0.76	0.274	0.441	0.243	0.266	0.228	0.242	-0.121	0.656	0.1	1.64
TCTCGGTGGACACGAAAGGTCAGAGCTCGACATC	2.46	3.58	2.21	3.1	-0.0844	3.69	1.16	2.93	2.55	2.78	1.22	1.82	-0.273	-0.543	3.39	3.87	0.441	4.59	-0.0957	3.86
TGACCAAGGTGAGCTGAGGTCGTTGATCCAACTC	0.866	1.01	-0.752	0.289	-1.36	1.62	0.26	0.767	-0.66	0.279	0.169	1.43	0.123	-1.59	-0.0589	4.67	0.0412	1.84	-0.758	1.69
ATACCAAGGTGATCGTGAGGTCGGTGATACTAAC	0.882	0.302	0.1	0.211	-0.161	0.78	0.426	-0.213	-0.123	-0.222	0.199	1.12	-0.398	0.469	0.85	0.944	0.32	0.998	0.866	1.11
CGAACTAGGTCCGAACAGGACAGTGAAGGATGAT	-0.542	-0.905	-0.619	-1	-0.811	-1.03	0.576	-0.558	-0.414	-0.784	1.53	0.592	-1.02	-0.172	-1.32	-0.715	-0.581	-0.746	-0.281	-0.345
AGAATGAGGTTATAAAGATCAGGGAATTGCGGTC	1.45	1.31	0.315	1.17	0.00236	2.65	1.58	2	0.752	1.52	2.13	2.04	0.947	0.696	1.14	1.2	0.572	1.58	0.211	1.32
